According to PubChem BioAssay AID1028 (SRMLSC, 2008):
Measured potencies and affinities stand elsewhere.

Molecular target: diphosphomevalonate decarboxylase (Streptococcus pneumoniae D39) (UniProt Q9FD53)
Assay: S. pneumoniae DPM-DC inhibition retest, confirmation, biochemical, cuvette format, coupled NADH fluorescence (AID 1028)
Details: purified DPM-DC, rate, at 50 µM, active compounds read high;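 active means enzyme inhibitor confirmed by dose series, half-maximal inhibitory concentration at most 40 µM; inactive means the rest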

inhibition, inactive:
COc1ccccc1-c1nc2cc(N)ccc2o1 14.5%, Cc1ccccc1-c1nc2cc(N)ccc2o1 6.79%, CCN(CC)C(=O)c1ccccc1-n1sc2ccccc2c1=O 14.9%, COc1ccc2oc(-c3ccc(C)cc3)nc2c1 -3.06%, COc1ccc2nc(-c3ccc(F)cc3)oc2c1 4.34%, CN(C)C(=O)c1ccccc1-n1sc2ccccc2c1=O 16.7%, O=C(c1ccccc1-n1sc2ccccc2c1=O)N1CCOCC1 13.7%, COc1ccc2nc(-c3cc(C)ccc3C)oc2c1 1.13%, COc1ccc2oc(-c3cc(C)ccc3C)nc2c1 2.66%, O=C(c1ccccc1-n1sc2ccccc2c1=O)N1CCCC1 16.1%, Cc1ccc(-c2nc3ccccc3o2)cc1 7.2%, Cc1ccc(C)c(-c2nc3ccccc3o2)c1 -0.27%, COc1ccc2nc(-c3ccc(C)cc3)oc2c1 5.23%, Cc1ccc(-c2nc3ccccc3o2)cc1F 9.15%, Cc1ccc(C)c(-c2nc3cccc(N)c3o2)c1 -0.39%, Cc1cccc(-c2nc3ccccc3o2)c1 5.31%, Cc1ccccc1-c1nc2cccc(N)c2o1 -2.22%, COc1ccc2nc(-c3cc(OC)c(OC)c(OC)c3)oc2c1 3.99%, Fc1cccc(-c2nc3ccccc3o2)c1 4.51%, COc1ccc(-c2nc3ccccc3o2)cc1 6.86%, COc1ccc2nc(-c3ccncc3)oc2c1 4.83%, COc1ccc2oc(-c3ccncc3)nc2c1 -0.2%, Cc1ccc(C)c(-c2nc3cc(N)ccc3o2)c1 0.87%, COc1ccc2oc(-c3ccc([N+](=O)[O-])cc3)nc2c1 1.63%
